From PubChem BioAssay (NCATS)
Inconclusive results are not listed. Calls of active or inactive are those of the source. Calls come from the whole dose curve; as a rule, active = well fitted inhibition curve with a large enough effect in the repeat runs; inconclusive = weak or mixed curves; inactive = no such curve, though single readings can be large or run the other way.

molecular target: Cytochrome P450 2C9 (Homo sapiens) (UniProt P11712); assay: Cytochrome P450 family 2 subfamily C member 9 (CYP2C9) small molecule antagonists: luciferase biochemical (cell-free) qHTS assay (AID 1645842); conditions: P450-Glo CYP2C9 enzyme assay, luciferin luminescence; series mostly up to 57.4 µM; activity change, negative = inhibition: at the top concentration; note: nearly all actives have a fitted effect of over 55% in size
Sequence (P11712 whole entry, looked up): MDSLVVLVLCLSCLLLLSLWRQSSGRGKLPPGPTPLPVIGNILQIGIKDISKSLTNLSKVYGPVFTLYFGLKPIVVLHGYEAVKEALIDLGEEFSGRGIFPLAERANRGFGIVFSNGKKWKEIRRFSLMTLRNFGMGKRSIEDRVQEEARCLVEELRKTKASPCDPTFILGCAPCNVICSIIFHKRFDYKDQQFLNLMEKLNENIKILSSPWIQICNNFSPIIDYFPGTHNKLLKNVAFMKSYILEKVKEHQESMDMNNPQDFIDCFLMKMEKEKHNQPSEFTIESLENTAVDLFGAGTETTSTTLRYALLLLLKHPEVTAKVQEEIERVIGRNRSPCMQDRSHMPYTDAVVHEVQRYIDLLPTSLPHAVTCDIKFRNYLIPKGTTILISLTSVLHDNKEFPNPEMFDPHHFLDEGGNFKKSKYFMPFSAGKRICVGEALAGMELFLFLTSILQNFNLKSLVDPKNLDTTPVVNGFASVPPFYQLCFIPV
Description: National Center for Advancing Translational Sciences [NCATS] Assay Overview: Cytochrome P450 (CYP) enzymes are membrane-bound hemeproteins that play a key role in metabolism of drugs and xenobiotics. Assaying the effect of chemicals on CYP isozymes is useful to minimize the adverse drug reactions and toxicities in drug development process. Chemical compounds were tested for their effect on CYP enzyme activities by using P450-Glo (TM) screening systems (Promega Corporation, Madison, WI). These systems provide a luminescent method containing proluciferin substrates and are converted to luciferin products by CYP isozymes. The luciferin products formed are detected with a luciferin detection reagent, and the amount of light produced is proportional to CYP activity. P450-Glo (TM) CYP2C9 screening system (Catalog. No. V9790) was used to detect the compounds that interfere in CYP2C9 activity.
Assay Protocol Summary: Two ul of enzyme-substrate mix supplemented with 0.4% Bovine Serum Albumin was dispensed into medium binding white/solid 1536-well plates (Greiner Bio-One North America Inc., Monroe, NC) using a Flying Reagent Dispenser (FRD, Aurora Discovery, San Diego, CA). […] The assay plates were incubated at room temperature for 10 min. Then 2 ul of NADPH regeneration solution was added to each well of the assay plates using an FRD and incubated at 37C for 1 h. The reaction was stopped by adding 4 ul of detection reagent using an FRD and after 20 min incubation at room temperature, the luminescence signal was measured using a ViewLux plate reader (Perkin Elmer, Shelton, CT). Data were expressed as relative luminescence units.
% is set by controls: 0 for no effect and ±100 for the full control effect; potency is the fitted concentration of half-maximal effect.

Row | Structure (SMILES) | Potency | activity change, negative = inhibition
1 | Cc1[nH]c2ccccc2c1CC(=O)N[C@@H](Cc1ccccc1)C(=O)N(C)c1ccccc1 | 9.52 µM (active) | 
2 | Cc1cc(C)c2nc(-c3ccccn3)cc(C(=O)Nc3ccc(S(=O)(=O)Nc4onc(C)c4C)cc3)c2c1 | 26.8 µM (active) | 
3 | NC1=NC2(c3cc(NC(=O)c4ccc(F)cn4)ccc3F)COCC2CS1 (stereo not given) | 9.52 µM (active) | 
4 | O=C(Nc1cc(-c2ccccc2)nn1-c1ccccc1F)c1ccc([N+](=O)[O-])cc1 | 6.74 µM (active) | 
5 | COC(=O)[C@H](Cc1cccc(C(=N)N)c1)[C@@H](C)NC(=O)c1ccc(-c2cc[n+]([O-])cc2)cc1 |  | 0.26% (inactive)
6 | CC(=O)Nc1cccc2c1c(Sc1ccc(Cl)cc1)c(C)n2CC(=O)O | 13.5 µM (active) | 
7 | Oc1ccc(CC2NCCc3cc(O)c(O)cc32)cc1 (stereo not given) |  | -5.32% (inactive)
8 | Cc1cc(CNC(=O)c2cc(C(=O)NCc3ccc(F)c(C)c3)ncn2)ccc1F |  | 17.7% (inactive)
9 | Cc1nnc(-c2sc(NC(=O)[C@H](C(C)C)n3c(=O)[nH]c4ccccc4c3=O)nc2C)o1 | 9.52 µM (active) | 
10 | COc1ccc(-n2[nH]c3c(cnc4ccccc43)c2=O)cc1 |  | 16.8% (inactive)
11 | Nc1ncnc2c1ncn2[C@H]1O[C@@H](C(=O)N2CCN(CC(=O)Nc3cccc4c3CNC4=O)CC2)[C@H](O)[C@@H]1O |  | 1.03% (inactive)
12 | COc1cccc(OC)c1-c1nc(C(=O)N[C@@H](CC(C)C)C(=O)O)cn1-c1ccnc2cc(Cl)ccc12 |  | 3.44% (inactive)
13 | CC[C@@H](Nc1c(Nc2cccc(C(=O)N(C)C)c2O)c(=O)c1=O)c1ccc(C)o1 | 2.39 µM (active) | 
14 | N#Cc1cccc(-c2c[nH]c3ncnc(N4CCOCC4)c23)c1 | 2.39 µM (active) | 
15 | CCNC(=O)OC1CCN(c2nncc3cc(OC)c(OC)cc23)CC1 | 15.1 µM (active) | 
16 | CCNC(=O)C1CC(F)(c2ccc(CN3CCCC3)c(F)c2)C1 (stereo not given) |  | 0.189% (inactive)
17 | NC(=O)c1ccc(F)c2c1C[C@@H](N(C1CCC1)C1CCC1)CO2 |  | -19.3% (inactive)
18 | CNc1nc(C)nc(N[C@H]2CCC[C@@H](C(=O)NCc3ccc(C#N)cc3C(F)(F)F)C2)n1 |  | 18.8% (inactive)
19 | O=C(c1ccc(Cl)c([N+](=O)[O-])c1)N1CCN(c2ccccc2F)CC1 | 2.68 µM (active) | 
20 | C[C@@H](c1ccccc1)N(C(N)=NC#N)c1cccc2ncccc12 | 10.7 µM (active) | 

Row | Structure (SMILES) | Potency | activity change, negative = inhibition
21 | Cc1ccccc1-c1cc(N2CCN(C)CC2)ncc1N(C)C(=O)C(C)(C)c1cc(C(F)(F)F)cc(C(F)(F)F)c1 | 16.9 µM (active) | 
22 | NC(=O)[C@@H]1CC[C@H](c2ccc(OCc3ccccc3F)cc2)N1 |  | -17.9% (inactive)
23 | CN(C)c1ccc(C2O[C@@H](c3ccccc3)C[C@H](c3ccccc3)O2)cc1 (stereo not given in full) | 15.1 µM (active) | 
24 | COc1ccc(S(=O)(=O)Nc2nc(-c3cccc([N+](=O)[O-])c3)cs2)cc1OC | 4.25 µM (active) | 
25 | CC(C)[C@@](O)(c1ccc2cc(OC(F)F)c(OC(F)F)cc2c1)c1cn[nH]n1 | 1.07 µM (active) | 
26 | CCOC(=O)C(CCc1ccccc1)NC1CCCN2CCCC(C(=O)O)N2C1=O (stereo not given) |  | 0.723% (inactive)
27 | Cc1ccc2[nH]c(=O)c(C3=NN(C(=O)CCC(=O)O)C(c4ccc(Br)cc4)C3)c(-c3ccccc3)c2c1 (stereo not given) | 26.8 µM (active) | 
28 | COc1cc2nc(=NC(=O)c3cccnc3)n3c(c2cc1OC)NCC3 |  | -3.47% (inactive)
29 | CCOC(=O)CSc1nc2c(sc3ccccc32)c(=O)n1CCCN1CCCC1 | 13.5 µM (active) | 
30 | COc1ccc(OC)c(C2C(C#N)=C(N)Oc3n[nH]c(-c4ccc5ccccc5c4)c32)c1 (stereo not given) | 10.7 µM (active) | 
31 | COc1cc(Nc2ccc([N+](=O)[O-])cc2C(=O)O)cc2ccccc12 | 6.74 µM (active) | 
32 | Cc1nc2cc(-c3cc(F)cc(C#N)c3)ccc2s1 | 10.7 µM (active) | 
33 | COc1cc(Cc2cnc(N)nc2N)c(C(C)C)cc1OC |  | 2.26% (inactive)
34 | COc1ccc(Oc2c(Cl)cnn(C3c4ccccc4-c4ccccc43)c2=O)cc1 | 9.52 µM (active) | 
35 | COC(=O)Cn1nc(-c2cccc(OC)c2)c2ccccc21 | 13.5 µM (active) | 
36 | CN1C(=O)N(c2cc(Cl)cc(Cl)c2)C(=O)[C@@]1(C)Cc1ccc(Br)cc1 | 3.38 µM (active) | 
37 | CCC(C)C(N)C(=O)NCCN1CCOCC1 (stereo not given) |  | 0.127% (inactive)
38 | Cc1nnc(-c2ccc3occ(-c4ccc(S(C)=O)cc4)c3c2)o1 (stereo not given) | 19 µM (active) | 
39 | Cc1ccc2nc(NC(=O)CSc3nc4c(c(=O)n3-c3ccc(F)cc3)SCC4)sc2c1 | 3.38 µM (active) | 
40 | CN(C)C(=O)C(O)C(Cc1ccccc1)NC(=O)c1cc2cc(Cl)ccc2[nH]1 (stereo not given) | 10.7 µM (active) | 
